Over roughly 68,000 sequences, “fluorescence intensity (a.u.)” has its median near 9,100; the highest 2% begin near 16,000. The list comes from a sample in which the highest values are over-represented; it also holds similar and randomly drawn sequences.
target: OsWRKY34 (Oryza sativa, UniProt Q0JBA9 1-250); assay: protein-binding microarray (RPBM); PBS, 2% BSA, 51.3 ng/ul salmon testes DNA, 50 uM zinc acetate, 200 nM TF, 25 C, 1 h; high values mean tight binding; conditions: protein: recombinant; tags: N-terminal polyhistidine and DsRed monomer fusion (pET32a); label: CyDye5-dUTP incorporated in the synthesized complementary strand; 3' TTTTT single-stranded linker to array surface; dsDNA, one strand shown
Sequence (Q0JBA9 entry or part of it): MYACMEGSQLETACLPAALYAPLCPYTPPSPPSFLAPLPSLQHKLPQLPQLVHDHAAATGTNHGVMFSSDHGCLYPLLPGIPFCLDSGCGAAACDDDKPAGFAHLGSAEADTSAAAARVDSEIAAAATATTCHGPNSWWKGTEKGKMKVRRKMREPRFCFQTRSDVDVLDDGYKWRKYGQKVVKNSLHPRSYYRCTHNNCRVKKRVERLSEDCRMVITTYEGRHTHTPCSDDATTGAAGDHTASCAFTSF
Procedure, shortened: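 Using Ni–NTA, transcription factors fused N-terminally to polyhistidine and DsRed were purified after expression in E. coli BL21-CodonPlus. These were incubated at 200 nM with a blocked, double-stranded custom Agilent array for 1 h at 25 °C in a buffer containing 50 µM zinc acetate, and the array was washed. The binding signal is per-feature fluorescence intensity (arbitrary units) on an Axon 4000B scanner.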

Row | Sequence | binding signal
1 | CTTCTGCTCTCTAGCTAGCCTTCTTCCTATTGGAAGCTTCCGGAGTCACCTAGTGCAG | 9230 fluorescence intensity (a.u.)
2 | GTTTGTCCCTTTTGACATATGAACTCTTCTCCATGATTTCCGGAGTCACCTAGTGCAG | 8060 fluorescence intensity (a.u.)
3 | AGTTTTGTTTCTTTCCTGTTCACAGTTCACCTTTGCCTTTCGGAGTCACCTAGTGCAG | 12400 fluorescence intensity (a.u.)
4 | ATATACTACCTCCATATTTTAATGTATGACGCCGTTGACTCGGAGTCACCTAGTGCAG | 8860 fluorescence intensity (a.u.)
5 | ATTGTTATGTTCCTTTGTTTTCTTATAAATATAATTTAATCGGAGTCACCTAGTGCAG | 9560 fluorescence intensity (a.u.)
6 | GGACCGTTCACTAACCCCGTAACCGTGTCGCGCGCGCAACCGGAGTCACCTAGTGCAG | 9590 fluorescence intensity (a.u.)
7 | GCTTTTCTTCCTCGACAAGGCCGCCTGCACCACCGTCTCCCGGAGTCACCTAGTGCAG | 10500 fluorescence intensity (a.u.)
8 | ATGAAATGTTTGTCATTTCTGGTGGGGCTGTTAGTTAATTCGGAGTCACCTAGTGCAG | 9970 fluorescence intensity (a.u.)
9 | TGATGCCGTTGACTTTTTCTCATATGTTTGACCATTCGTCCGGAGTCACCTAGTGCAG | 44800 fluorescence intensity (a.u.)
10 | ACAGAACGAACCACCTATACGTACGTTTTCTCTCTTTTGACGGAGTCACCTAGTGCAG | 8040 fluorescence intensity (a.u.)
11 | GGGAGGAGGAGGAGGAGAAGGGCGGCGGGAGGAGGGGCGACGGAGTCACCTAGTGCAG | 14000 fluorescence intensity (a.u.)
12 | TTTGCAACATTTGATTACTCGTCTTATTTAATTTTTTTTTCGGAGTCACCTAGTGCAG | 8230 fluorescence intensity (a.u.)
13 | TATTGGTTTTTGTTTCTGGTGCCACGTCTGCGGCCAAAAACGGAGTCACCTAGTGCAG | 9220 fluorescence intensity (a.u.)
14 | GTTGTCATTGTCGCGTCGTCACCTCTGATTGCGTCATTCCCGGAGTCACCTAGTGCAG | 16500 fluorescence intensity (a.u.)
15 | TCTGTATGGTCTACTTGTTTGATTGATTGATAATTTTACACGGAGTCACCTAGTGCAG | 9240 fluorescence intensity (a.u.)
16 | TATACTCCTTATCTTGGATTGGTAGTCTTTAGTTTGCTTTCGGAGTCACCTAGTGCAG | 9320 fluorescence intensity (a.u.)
17 | TTTTATAATATGTTATTGTAGCAGTTTTTGTGAGCTATTACGGAGTCACCTAGTGCAG | 8100 fluorescence intensity (a.u.)
18 | TCATTTTGTATTTTGTTGTCTCTGTCTTGCTGTTCCCTCGCGGAGTCACCTAGTGCAG | 8810 fluorescence intensity (a.u.)
19 | TAAACTTGCTCTGATGCGCCCACACGGGGCCACGGCGCGCCGGAGTCACCTAGTGCAG | 9010 fluorescence intensity (a.u.)
20 | GTGGGCTGGGCTTCTTCTTCGTCGTCTCATACCAATCGTGCGGAGTCACCTAGTGCAG | 17100 fluorescence intensity (a.u.)
21 | CTACTTTCACTCCCACCCACCCGACACAGCCGGAGCGCGCCGGAGTCACCTAGTGCAG | 8630 fluorescence intensity (a.u.)

Row | Sequence | binding signal
22 | CACTCTGCAGCTCTGCTCGTTTTGCACACGGGTGACTCGTCGGAGTCACCTAGTGCAG | 9700 fluorescence intensity (a.u.)
23 | ACTCCATATCGCTTCGCGATTTTTTGTTGACCAAATCAATCGGAGTCACCTAGTGCAG | 9610 fluorescence intensity (a.u.)
24 | TTTTCCGTGTTTTCCGTTTCTGTTTGTTTGGCTTTTTTTTCGGAGTCACCTAGTGCAG | 18600 fluorescence intensity (a.u.)
25 | CGCTTACAGTCCACTCTCCACTGCGCCCGCATGAGTCATGCGGAGTCACCTAGTGCAG | 8880 fluorescence intensity (a.u.)
26 | GTCCCTAAATATTTGACGCCGTTGACTTTTTTAAACATGTCGGAGTCACCTAGTGCAG | 28500 fluorescence intensity (a.u.)
27 | AGGACACCTTAGCATTCAGCCATCTTATTTCTCTGTATTACGGAGTCACCTAGTGCAG | 9420 fluorescence intensity (a.u.)
28 | ATCTCTCTCATATTCCTTCGATCTGCAGCTTGTACGTTGGCGGAGTCACCTAGTGCAG | 14500 fluorescence intensity (a.u.)
29 | TAAGACGAATGGTCAAATATGTGCTAAAAAGTCAACGGTGCGGAGTCACCTAGTGCAG | 13100 fluorescence intensity (a.u.)
30 | ACACGATATAGTCATTGCAATTATCACGGATCCAGGTCCTCGGAGTCACCTAGTGCAG | 8560 fluorescence intensity (a.u.)
31 | TCTTTGTTATAATTATGGGGTTGGTTTTATTCGTTTTCGACGGAGTCACCTAGTGCAG | 21900 fluorescence intensity (a.u.)
32 | GTTCTCGATGTGTTCTAAAATTTTGTTGTTTATAATTTTTCGGAGTCACCTAGTGCAG | 8190 fluorescence intensity (a.u.)
33 | ATCCGTGTATTATAGCGTTTCGTAGTAGTATTTTTATGTCCGGAGTCACCTAGTGCAG | 9280 fluorescence intensity (a.u.)
34 | AGGTTATTTTTTCCTTACCTTTTTTTTTTCTGATACTACTCGGAGTCACCTAGTGCAG | 9920 fluorescence intensity (a.u.)
35 | GGCGGTATCGACGAAGAATCTCGGGGCGGTGGGGAGGTTTCGGAGTCACCTAGTGCAG | 17700 fluorescence intensity (a.u.)
36 | TACTCTCTCTGTCCCCTTTTGTTTTTTTTCCTGTATACTGCGGAGTCACCTAGTGCAG | 8690 fluorescence intensity (a.u.)
37 | CACTTCACCTTTTTTGCAAGATGCTACTACTAATTACTAACGGAGTCACCTAGTGCAG | 10400 fluorescence intensity (a.u.)
38 | TCGTTATACCTGGTTTTTTTGGTTGAGGGATGTTATTCGACGGAGTCACCTAGTGCAG | 12500 fluorescence intensity (a.u.)
39 | CTCCCTTCGTTTCGAAATGTTTGACGCCGTTGACTTTTTACGGAGTCACCTAGTGCAG | 22800 fluorescence intensity (a.u.)
40 | TTTAAATGTATCATGTCATTGACTTTTTTATAATATTTGACGGAGTCACCTAGTGCAG | 8120 fluorescence intensity (a.u.)
41 | TGTGCCTGCCGACTCGCCCACGCAACTCCGACTCTTTCCTCGGAGTCACCTAGTGCAG | 13500 fluorescence intensity (a.u.)
42 | AATCTGACTGAAGTATGTACTTTGTGTTGACCAATTTGGCCGGAGTCACCTAGTGCAG | 10200 fluorescence intensity (a.u.)

From publication PMC7819943, “Rice protein-binding microarrays: a tool to detect cis-acting elements near promoter regions in rice”
